Data published in the supplement of paper PMC10338343.
± gives the standard deviation.

Columns and labels:
[1] = test system: MILI (PIWIL2) piRISC loaded with L1MC piRNA (26 nt); experiment: pre-steady-state target cleavage rate (min^-1); guide: L1MC piRNA 5'p-UAACUAAAUACUAUGCAAGCUGUAGG; higher = faster piRNA-guided slicing of the target
Outline: (§1)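 Cleave-'n-Seq used a transcribed, DNA-blocked target RNA library at 0.1 nM and active affinity-purified piRISC with one synthetic guide at 1 nM, with or without 500 nM GTSF1 partner protein, in HEPES–potassium acetate buffer at 33 °C for 0–8 or 0–960 min. Uncleaved targets were sequenced and normalised to depth and to weakly complementary targets, and three trials were pooled with k3 capped at 0.0001 min^-1. The pre-steady-state cleavage rate was estimated by a burst-and-steady-state fit.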

[2] = test system: EfPiwi piRISC loaded with L1MC piRNA (26 nt); experiment: pre-steady-state target cleavage rate (min^-1); auxiliary factor: 500 nM Ephydatia muelleri Gtsf1; guide: L1MC piRNA 5'p-UAACUAAAUACUAUGCAAGCUGUAGG; MIWI and MILI are mouse PIWI proteins and EfPiwi is from a freshwater sponge; tags in brackets are library labels; higher = faster piRNA-guided slicing of the target
Outline: as §1

[3] = auxiliary factor: 500 nM mouse GTSF1
[4] = auxiliary factor: none (no GTSF1)

| Sequence | pre-steady-state target cleavage rate [1, 3] | pre-steady-state target cleavage rate [1, 4] | pre-steady-state target cleavage rate [2] |
| --- | --- | --- | --- |
| UCCUGGUACAGCUAGGAUAGUAUUUAGUUA | 0.191 ± 0.026 | 0.00723 ± 0.0022 | 0.00331 ± 0.0017 |
| UCCUGGUACAGCUUGCAUAGUACUUUAGUUA | 0.147 ± 0.024 | 0.00705 ± 0.0032 | 0.00549 ± 0.0027 |
| UCCUGCUACAGCUUGCAAGUAUUUAGUUA | 0.138 ± 0.017 | 0.00374 ± 0.0027 | 0.00614 ± 0.0027 |
| UCCUGGAUGUGGUUGCAUAGUAUUUAGUUA | 0.163 ± 0.022 | 0.0112 ± 0.0031 | 0.00426 ± 0.0039 |
| UCCUGCAACAGCUUGCAUAGUAUUUAGUAA | 0.333 ± 0.031 | 0.00819 ± 0.0029 | 0.00572 ± 0.0023 |
| UCCUGGUACAGCUAGCAUAGUAUUUUGUUA | 0.085 ± 0.028 | 0.00427 ± 0.0033 | 0.00396 ± 0.0023 |
| UCCUGGAGCAGCUUGCAUAGUAUUUAGUUA | 0.333 ± 0.021 | 0.0118 ± 0.0032 | 0.101 ± 0.024 |
| UCCUGGAUGAGCUUGCAUAGUAUUUAGUUU [g2:g21:cont:t1U] | 0.226 ± 0.011 | 0.0146 ± 0.0035 | 0.0356 ± 0.0098 |
| UCCUGGAUGAGCUUGCAUAGUAUUUUGUUA | 0.204 ± 0.04 | 0.00454 ± 0.0024 | 0.00491 ± 0.0017 |
| UCCUGGUACAGCUUGCAUGUAUUUAGUUA | 0.0383 ± 0.0075 | 0.00417 ± 0.0024 | 0.0036 ± 0.0031 |
| UCCUGGUACAGCGUGCAUAGUAUUUAGUUA | 0.225 ± 0.031 | 0.00988 ± 0.0044 | 0.0121 ± 0.004 |
| UCCUCCUAGUCCUUGCAUAGUAUUUAGUUA | 0.235 ± 0.018 | 0.00692 ± 0.0015 | 0.0173 ± 0.0063 |
| UCCUGGUAGAGGUUGCAUAGUAUUUAGUUA | 0.185 ± 0.024 | 0.0103 ± 0.0031 | 0.00483 ± 0.0034 |
| UCCUGGAACAGCUUUGCAUAGUAUUUAGUUA | 0.248 ± 0.016 | 0.00711 ± 0.0027 | 0.0309 ± 0.0082 |
| UCCUGGUUCAGCUUGCAUACUAUUUAGUUA | 0.0631 ± 0.011 | 0.00505 ± 0.0024 | 0.00751 ± 0.0031 |
| UCCUCCUUACAGCUUGCAUAGUAUUUAGUUA | 0.301 ± 0.014 | 0.011 ± 0.0028 | 0.117 ± 0.03 |
| UCCUGGUACCGCUUGCAUAGUAUUUAGUUA | 0.293 ± 0.037 | 0.0123 ± 0.0052 | 0.00412 ± 0.0035 |
